From PubChem BioAssay (NCI)
Compounds without any hit were thinned out: in the full panel of roughly 83,000, 20% have a hit.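 Growth was measured after 48 h exposure to one concentration of compound in 96-well plates. Values under 10 count as active.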 Activity calls are given as the source filed them.

Assays:
Test in all cases: NCI-60 one-dose screen, 48 h (100 = growth as untreated, 0 = no growth, -100 = all killed)
Conditions in all cases: 10 µM unless noted
[1] = system: NCI-H23 lung
[2] = system: NCI-H226 lung
[3] = system: NCI-H322M lung
[4] = system: HOP-62 NSCLC
[5] = system: NCI-H460 lung
[6] = system: HOP-92 NSCLC
[7] = system: NCI-H522 lung
[8] = system: A549/ATCC NSCLC
[9] = system: 786-0 renal
[10] = system: COLO 205 colon
[11] = system: DU-145 prostate
[12] = system: K-562 leukemia
[13] = system: MALME-3M melanoma
[14] = system: MDA-MB-231 breast
[15] = system: RXF 393 renal
[16] = system: SF-268 CNS
[17] = system: SF-295 CNS
[18] = system: UACC-257 melanoma
[19] = system: M14 melanoma

Measured: growth

COc1cc(NCCCCN=C(N)N)c2ncccc2c1
inactive: [1] 13.9% | [2] 98.9% | [3] 73.5% | [4] 80.9% | [5] 104% | [6] 68.8% | [8] 86.8% | [9] 91.6% | [10] 82.6% | [11] 108% | [12] 84.6% | [13] 13.6% | [14] 63.5% | [15] 112% | [16] 30.4% | [17] 87% | [18] 102% | [19] 96.5%
active: [7] -9.41%

COc1ccc(C(=O)c2sc3nc4c(cc3c2N)CCCC4)cc1OC
inactive: [1] 39.3% | [2] 37.1% | [3] 86.8% | [4] 38.5% | [5] 13% | [6] 67.3% | [7] 12.6% | [8] 41.4% | [9] 66.1% | [10] 16.5% | [11] 62% | [12] 10.9% | [13] 63% | [14] 46.3% | [15] 31.6% | [16] 63.9% | [17] 28.6% | [18] 79.6% | [19] 27.7%

CCC(c1ccc(O)cc1)C(CC)c1ccc(O)c(F)c1 (stereo not drawn)
inactive: [1] 77% | [2] 91.6% | [3] 91.1% | [4] 94.5% | [5] 98.9% | [6] 59.5% | [7] 77.9% | [8] 89% | [9] 75.4% | [10] 114% | [11] 97.6% | [12] 47.4% | [13] 85.2% | [14] 97.2% | [15] 92.6% | [16] 82.6% | [17] 84.9% | [18] 89% | [19] 80.5%

CS(=O)(CCCCN=C=S)=NC(=O)c1c(F)c(F)c(F)c(F)c1F (stereo not drawn)
inactive: [1] 96.7% | [2] 99.6% | [3] 108% | [4] 111% | [5] 88.4% | [6] 107% | [7] 57% | [8] 80.3% | [9] 89% | [10] 89.4% | [11] 91.1% | [12] 60.8% | [13] 58.7% | [14] 91.8% | [15] 94.2% | [16] 101% | [17] 97.8% | [18] 83.5% | [19] 98.4%

CCOC(=O)/C=C/c1ccc(C(=O)OCC)[nH]1
inactive: [1] 72.3% | [2] 89% | [3] 57.4% | [4] 76.7% | [5] 14.3% | [6] 53.8% | [7] 54.4% | [8] 40.3% | [9] 90.2% | [10] 16.2% | [11] 73.4% | [12] 19.4% | [13] 73.1% | [14] 58.8% | [15] 87.3% | [16] 69.2% | [17] 63% | [18] 68.1% | [19] 47.6%

CCN(CC)CCCCNc1ccc(NCCCCN(CC)CC)c2c1C(=O)c1ccccc1C2=O
active: [12] 1.87% | [19] -36.6%
inactive: [1] 77.5% | [2] 113% | [3] 110% | [4] 101% | [5] 57.4% | [6] 55.5% | [7] 96.6% | [8] 56.6% | [9] 82% | [10] 76.1% | [11] 94.1% | [13] 132% | [14] 80.5% | [15] 74.9% | [16] 101% | [17] 110% | [18] 97.9%

O=C1c2c[n+](Cc3ccccc3)ccc2-c2nc3ccccc3c3ccnc1c23
active: [1] -32.8% | [2] -92.2% | [3] -17.8% | [4] -27.2% | [5] -55% | [6] -45.4% | [7] -66.3% | [8] -26.1% | [9] -5.78% | [10] -90.1% | [11] -89.5% | [12] -6.85% | [13] -95.7% | [14] -14% | [15] -57.1% | [16] -1.74% | [17] -17.4% | [18] -67.9% | [19] -68.4%

CC1=C(NCCN2CCCC2)C(=O)c2c(OCc3ccc(F)c(Cl)c3)cccc2C1=O
inactive: [1] 69.8% | [2] 90.4% | [3] 64.3% | [4] 68.8% | [5] 57.7% | [6] 57.1% | [7] 76% | [8] 78.3% | [9] 63.6% | [10] 69.5% | [11] 84.3% | [12] 17% | [13] 44.3% | [14] 59.1% | [15] 71.8% | [16] 70.5% | [17] 45.6%
active: [18] -63.9% | [19] -73.7%

O=C1CC(c2nc3ccccc3[nH]2)CN1C1CCCCC1 (stereo not drawn)
inactive: [1] 89.8% | [2] 95.4% | [3] 103% | [4] 94.9% | [5] 109% | [6] 91.3% | [7] 89.3% | [8] 104% | [9] 110% | [10] 102% | [11] 110% | [12] 102% | [13] 103% | [14] 102% | [15] 111% | [16] 101% | [17] 97.3% | [18] 101% | [19] 104%

O=C1c2cc3c(cc2-c2c1c1cc(F)c(F)cc1c(=O)n2C[C@H](O)CO)OCO3
active: [1] -30.4% | [2] -74.1% | [3] -3.54% | [4] -35.2% | [5] 1.39% | [6] 9.43% | [7] -3.34% | [8] -57.8% | [9] -20.8% | [10] -17.9% | [11] 1.97% | [12] 6.33% | [13] -21.3% | [14] 5.4% | [15] -51.5% | [16] 6.49% | [17] -7.95% | [18] -37.2% | [19] 1.79%

O=C(CO[N+](=O)[O-])Nc1ccc(C(=O)/C=C/c2ccc3c(c2)OCO3)cc1
inactive: [1] 58.1% | [2] 107% | [3] 108% | [4] 112% | [5] 108% | [6] 77.3% | [7] 97.6% | [8] 88.9% | [9] 109% | [10] 113% | [11] 96.7% | [12] 59.1% | [13] 116% | [14] 87.4% | [15] 107% | [16] 82.4% | [17] 74.6% | [18] 92.9% | [19] 81.8%

CN(C)CCCC(=O)Nc1ccc(Cn2nnc3c2C(=O)c2nnn(Cc4ccc(NC(=O)CCCN(C)C)cc4)c2C3=O)cc1
inactive: [2] 102% | [3] 38.5% | [4] 83.2% | [5] 31% | [6] 116% | [7] 71.8% | [8] 91.9% | [9] 96.9% | [11] 86% | [12] 70.1% | [15] 90.8% | [16] 80.6% | [17] 77.8% | [18] 47.9% | [19] 85.8%
active: [1] 2.08% | [10] -9.75% | [13] -33.4% | [14] 3.74%

CC/C=C\C[C@H](O)C/C=C1/C(=O)C=C[C@@H]1C/C=C\CCCC(=O)NC
active: [1] -18.8% | [2] -41.1% | [4] -24.3% | [5] -49.9% | [7] -15.6% | [8] -36.7% | [9] -39.1% | [10] -25.2% | [12] 0.291% | [13] -27.9% | [15] -79.1% | [17] 8.54% | [18] -19% | [19] 6.09%
inactive: [3] 20.7% | [6] 48.4% | [11] 15% | [14] 26.5% | [16] 27.7%

O=C(CN1CCOCC1)Nc1ccc(Cn2nnc3c2C(=O)c2nnn(Cc4ccc(NC(=O)CN5CCOCC5)cc4)c2C3=O)cc1
inactive: [9] 12.1%
active: [1] -21.1% | [2] -27.4% | [3] -3.02% | [4] -38.6% | [5] 5.66% | [6] -36.9% | [7] -43% | [8] -11.9% | [10] -83.9% | [11] -76.7% | [12] 0.148% | [13] -81.6% | [14] -9.32% | [15] -18.7% | [16] -5.75% | [17] -44.9% | [18] -95.2% | [19] -90.4%

COc1ccc(C(=O)/C=C/c2c[n+](=O)c3ccc(F)cc3n2[O-])cc1
inactive: [1] 98.7% | [2] 102% | [3] 118% | [4] 104% | [5] 119% | [6] 85.7% | [7] 109% | [8] 108% | [9] 110% | [10] 127% | [11] 110% | [12] 102% | [13] 90.9% | [14] 106% | [15] 129% | [16] 96.8% | [17] 102% | [18] 106% | [19] 101%

O=C(Nc1ccc(Nc2cc(Nc3ccccc3)ncn2)cc1)Nc1cc(C(F)(F)F)ccc1F
inactive: [1] 77.5% | [2] 94.7% | [3] 61.9% | [4] 68.6% | [5] 69.8% | [6] 49.3% | [7] 24.5% | [8] 48.1% | [9] 84.4% | [10] 64.4% | [11] 65.7% | [12] 56.1% | [13] 85.9% | [14] 56.9% | [15] 61.2% | [16] 94.6% | [17] 84.2% | [18] 73.6% | [19] 57.4%

CN(C)c1ccc(C2Nc3ccccc3-n3cccc32)cc1 (stereo not drawn)
inactive: [1] 102% | [2] 82.8% | [3] 91.9% | [4] 107% | [5] 85.8% | [6] 89.7% | [7] 113% | [8] 98.3% | [9] 108% | [10] 96% | [11] 114% | [12] 121% | [13] 99.6% | [14] 96.5% | [15] 98.5% | [16] 103% | [17] 102% | [18] 111% | [19] 99.1%
